Results filed as inconclusive are left out. Calls of active or inactive are those of the source. The call rests on the fitted dose curve; in most records, active means well fitted curve in the direction sought with a large enough effect; inconclusive means small, poorly fitted or top-dose-only effect, or another doubt; inactive means no such curve, though single readings can be large; an effect the other way counts as inactive or inconclusive.
Key:
[1] = qHTS of pediatric cancer cell lines to identify multiple opportunities for drug repurposing: Primary screen for DAOY cells (AID 1347090); conditions: DAOY medulloblastoma viability, CellTiter-Glo luminescence, 48 h; series mostly up to 46 µM; further: nearly all actives have a fitted effect of over 55% in size
Method in brief: (§1)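 Viability measured as metabolically active cells via CellTiter-Glo luminescence following 48 hours of compound exposure, 11-point dilutions in confirmatory testing. 500-1,000 cells/well plated 5 hours before dosing; controls were DMSO and 2.3 µM bortezomib.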

[2] = qHTS of pediatric cancer cell lines to identify multiple opportunities for drug repurposing: Primary screen for SJ-GBM2 cells (AID 1347091); conditions: SJ-GBM2 viability, CellTiter-Glo luminescence, 48 h; series mostly up to 46 µM
Method in brief: as §1

[3] = qHTS of pediatric cancer cell lines to identify multiple opportunities for drug repurposing: Primary screen for A673 cells (AID 1347092); conditions: A673 Ewing sarcoma viability, CellTiter-Glo ATP luminescence, 48 h; series mostly up to 46 µM; further: nearly all actives have a fitted effect of over 45% in size
Method in brief: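 Luminescence from CellTiter-Glo, taken after 15 min at room temperature, served as the proxy for metabolically active cells following 48 h treatment. Both potency and efficacy were taken from curves fitted to the titration data.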

[4] = qHTS of pediatric cancer cell lines to identify multiple opportunities for drug repurposing: Primary screen for SK-N-MC cells (AID 1347093); conditions: SK-N-MC viability, CellTiter-Glo luminescence, 48 h; series mostly up to 46 µM; further: potency means the concentration at half of the fitted maximal effect
Method in brief: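 Metabolically active cells were quantified by ATP-dependent luminescence (CellTiter-Glo, 15 min at room temperature) following 48 h treatment. Cells had been plated at 500-1,000 per well and settled for 5 h beforehand.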

[5] = qHTS of pediatric cancer cell lines to identify multiple opportunities for drug repurposing: Primary screen for BT-37 cells (AID 1347094); conditions: BT-37 viability, CellTiter-Glo luminescence, 48 h; series mostly up to 57.3 µM
Method in brief: (§2)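 Quantitative HTS format: each compound titrated (MIPE 11 points from 0.78 nM, NPC 8 points from 0.59 nM) onto cells plated 5 hours earlier. After 48 h at 37 degrees C, CellTiter-Glo luminescence was recorded.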

[6] = qHTS of pediatric cancer cell lines to identify multiple opportunities for drug repurposing: Primary screen for NB-EBc1 cells (AID 1347095); conditions: NB-EBc1 neuroblastoma viability, CellTiter-Glo luminescence, 48 h; series mostly up to 46 µM
Method in brief: as §2

[7] = qHTS of pediatric cancer cell lines to identify multiple opportunities for drug repurposing: Primary screen for U-2 OS cells (AID 1347096); conditions: U-2 OS viability, CellTiter-Glo luminescence, 48 h; series mostly up to 46 µM; further: nearly all actives have a fitted effect of over 50% in size
Method in brief: (§3)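 Viability after 48 h compound treatment at 37C, 500-1,000 cells/well, read as ATP luminescence with CellTiter-Glo. Primary screens used 11-point (MIPE, 0.78 nM-46 µM) or 8-point (NPC, 0.59 nM-46 µM) final concentrations; follow-up screens used 11-point dilutions.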

[8] = qHTS of pediatric cancer cell lines to identify multiple opportunities for drug repurposing: Primary screen for Saos-2 cells (AID 1347097); conditions: Saos-2 viability, CellTiter-Glo ATP luminescence, 48 h; series mostly up to 46 µM; further: nearly all actives have a fitted effect of over 40% in size
Method in brief: as §2

[9] = qHTS of pediatric cancer cell lines to identify multiple opportunities for drug repurposing: Primary screen for SK-N-SH cells (AID 1347098); conditions: SK-N-SH viability, CellTiter-Glo luminescence, 48 h; series mostly up to 57 µM;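 further: DMSO served as neutral control and bortezomib at 2.3 µM as positive control; nearly all actives have a fitted effect of over 65% in size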
Method in brief: (§4)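 Cells (500-1,000/well) rested 5 h, then received compounds for 48 h; metabolically active cells were measured by CellTiter-Glo luminescence. Final concentrations spanned up to 46 µM (MIPE, 11-point) or 0.59 nM-46 µM (NPC, 8-point) in primary screens, 11-point in follow-ups.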

[10] = qHTS of pediatric cancer cell lines to identify multiple opportunities for drug repurposing: Primary screen for NB1643 cells (AID 1347099); conditions: NB1643 neuroblastoma viability, CellTiter-Glo luminescence, 48 h; series mostly up to 46 µM; further: nearly all actives have a fitted effect of over 50% in size
Method in brief: as §2

[11] = qHTS of pediatric cancer cell lines to identify multiple opportunities for drug repurposing: Primary screen for BT-12 cells (AID 1347101); conditions: BT-12 viability, CellTiter-Glo luminescence, 48 h; series mostly up to 57.3 µM; further: nearly all actives have a fitted effect of over 25% in size
Method in brief: as §4

[12] = qHTS of pediatric cancer cell lines to identify multiple opportunities for drug repurposing: Primary screen for Rh18 cells (AID 1347102); conditions: Rh18 rhabdomyosarcoma viability, CellTiter-Glo luminescence, 48 h; series mostly up to 46 µM; further: nearly all actives have a fitted effect of over 65% in size
Method in brief: as §3

[13] = qHTS of pediatric cancer cell lines to identify multiple opportunities for drug repurposing: Primary screen for OHS-50 cells (AID 1347103); conditions: OHS-50 osteosarcoma viability, CellTiter-Glo luminescence, 48 h; series mostly up to 57.3 µM; further: nearly all actives have a fitted effect of over 40% in size; further: potency means the concentration at half of the fitted maximal effect
Method in brief: as §4

[14] = qHTS of pediatric cancer cell lines to identify multiple opportunities for drug repurposing: Primary screen for RD cells (AID 1347104); conditions: RD rhabdomyosarcoma viability, CellTiter-Glo luminescence, 48 h; series mostly up to 46 µM; further: nearly all actives have a fitted effect of over 55% in size
Method in brief: as §2

[15] = qHTS of pediatric cancer cell lines to identify multiple opportunities for drug repurposing: Primary screen for MG 63 (6-TG R) cells (AID 1347105); conditions: MG 63 (6-TG R) viability, CellTiter-Glo, 48 h; series mostly up to 46 µM; further: nearly all actives have a fitted effect of over 50% in size
Method in brief: as §2

[16] = qHTS of pediatric cancer cell lines to identify multiple opportunities for drug repurposing: Primary screen for control Hh wild type fibroblast cells (AID 1347106); conditions: Hh wild-type fibroblast viability, CellTiter-Glo luminescence, 48 h; series mostly up to 46 µM;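 further: a drop in luminescence marks cytotoxicity and a rise apparent proliferation; nearly all actives have a fitted effect of over 55% in size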
Method in brief: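 Cells (500-1,000/well) in growth media were settled 5 h at 37 degrees C, then given compounds for 48 h. Viability was read as CellTiter-Glo luminescence. Primary runs used MIPE at 11 points (0.78 nM-46 µM) and NPC at 8 points (0.59 nM-46 µM); follow-ups used 11 points.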

[17] = qHTS of pediatric cancer cell lines to identify multiple opportunities for drug repurposing: Primary screen for Rh30 cells (AID 1347107); conditions: Rh30 rhabdomyosarcoma viability, CellTiter-Glo luminescence, 48 h; series mostly up to 46 µM; further: nearly all actives have a fitted effect of over 75% in size
Method in brief: as §3

[18] = qHTS of pediatric cancer cell lines to identify multiple opportunities for drug repurposing: Primary screen for Rh41 cells (AID 1347108); conditions: Rh41 rhabdomyosarcoma viability, CellTiter-Glo luminescence, 48 h; series mostly up to 46 µM;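 further: luminescence drop marks cytotoxic hits; nearly all actives have a fitted effect of over 70% in size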
Method in brief: as §2

[19] = qHTS of pediatric cancer cell lines to identify multiple opportunities for drug repurposing: Primary screen for LAN-5 cells (AID 1347100); conditions: LAN-5 neuroblastoma viability, CellTiter-Glo luminescence, 48 h; series mostly up to 46 µM
Method in brief: as §3

Measured: Potency

CNC(=O)c1cnn(-c2nc(N)c3ncn([C@@H]4O[C@H](CO)[C@@H](O)[C@H]4O)c3n2)c1
not listed: [19]
inactive: all other assays above

Cc1ccccc1N1CCN(CCc2nnc3n2CCCC3)CC1
not listed: [12] | [14]
inactive: all other assays above

CCc1cccc2c(CCO)c[nH]c12
not listed: [13] | [15]
inactive: all other assays above

CCS(=O)(=O)c1ccc(OC)c(C(=O)OC)c1
not listed: [17] | [19]
inactive: all other assays above

O=C(O)C1CCC1
not listed: [12] | [18]
inactive: all other assays above

O=C(O)CCCC[P+](c1ccccc1)(c1ccccc1)c1ccccc1
not listed: [12] | [15]
inactive: all other assays above

CCOC(=O)NNc1ccc(N(CC)CC(C)O)nn1 (stereo unspecified)
not listed: [19]
inactive: all other assays above

CCCCOC(=O)CCCCCCCCC(=O)OCCCC
not listed: [12] | [16] | [17]
inactive: all other assays above

Nc1c(I)cc(I)c(C(=O)N(CCC(=O)O)c2ccccc2)c1I
not listed: [12]
inactive: all other assays above

CC(C)(C)c1ccc(C(=O)CCCCl)cc1
not listed: [13] | [14] | [17]
inactive: all other assays above

C/C(=N/NC(=O)c1ccncc1)C(=O)O
not listed: [13] | [19]
inactive: all other assays above

C1=CC2C3C=CC(C3)C2C1 (stereo unspecified)
not listed: [13] | [14] | [16]
inactive: all other assays above

Cc1sccc1Br
not listed: [16] | [19]
inactive: all other assays above

Cc1nc([N+](=O)[O-])cn1-c1ccc([N+](=O)[O-])cc1
not listed: [12]
inactive: all other assays above

C/C(=C1\CCOC(=O)S1)N(C=O)Cc1cnc(C)nc1N
not listed: [12] | [13] | [17]
inactive: all other assays above

CCCCCOc1ccc(C2SC(=O)NC2=O)cc1OCC (stereo unspecified)
not listed: [11] | [13]
inactive: all other assays above

CC(C(=O)O)c1ccc(/C=C2\CCCCC2=O)cc1 (stereo unspecified)
not listed: [12]
inactive: all other assays above

O=C(CS(=O)Cc1ccco1)NC/C=C\COc1cc(CN2CCCCC2)ccn1 (stereo unspecified)
not listed: [12]
inactive: all other assays above

CNC(=O)c1c(I)c(NC(C)=O)c(I)c(C(=O)O)c1I
not listed: [15] | [16] | [19]
inactive: all other assays above

CC(C)CCCC(C)NCCC(C)C (stereo unspecified)
not listed: [12]
inactive: all other assays above

NC(=O)NS(=O)(=O)c1ccc(Cl)cc1
not listed: [18] | [19]
inactive: all other assays above

CN1[C@@H]2CC[C@H]1CC(NC(=O)n1c(=O)[nH]c3ccccc31)C2 (stereo partly specified)
not listed: [15] | [19]
inactive: all other assays above

O=C(Oc1ccccc1)c1ccccc1O
not listed: [19]
inactive: all other assays above

O=C1CC2(CCCC2)CC(=O)N1
not listed: [17] | [19]
inactive: all other assays above

CO/N=C(/C(=O)N[C@@H]1C(=O)N2C(C(=O)O)=C(Cn3nnc(C)n3)CS[C@H]12)c1csc(N)n1
not listed: [17] | [18] | [19]
inactive: all other assays above

O=C(c1ccccc1)c1ccccc1
not listed: [12] | [16]
inactive: all other assays above

CC[N+]1(CC)CCC(=C(c2ccccc2)c2ccccc2)C1C (stereo unspecified)
active: [4] 18.8 µM
not listed: [11] | [13] | [18]
inactive: all other assays above

COC(=O)c1cc(S(N)(=O)=O)ccc1OC
not listed: [16] | [19]
inactive: all other assays above

CC1c2ccccc2CN1NC(=O)c1ccc(Cl)c(S(N)(=O)=O)c1 (stereo unspecified)
not listed: [12]
inactive: all other assays above

Cc1cc(CCCOc2c(C)cc(-c3noc(C(F)(F)F)n3)cc2C)on1
active: [13] 19.5 µM
not listed: [11]
inactive: all other assays above

CC(=O)N(c1onc(C)c1C)S(=O)(=O)c1ccc(N)cc1
not listed: [8] | [14]
inactive: all other assays above

Nc1ncnc2c1ncn2Cc1c(F)cccc1Cl
not listed: [8] | [17]
inactive: all other assays above

CO[C@@]1(NC(=O)CSC[C@@H](N)C(=O)O)C(=O)N2C(C(=O)O)=C(CSc3nnnn3C)CS[C@@H]21
not listed: [8] | [18]
inactive: all other assays above

CC1(C)O[C@@H]2C[C@H]3[C@@H]4CCC5=CC(=O)C=C[C@]5(C)[C@@]4(F)[C@@H](O)C[C@]3(C)[C@]2(C(=O)CO)O1
not listed: [10] | [13]
inactive: all other assays above

CCOC(=O)[C@H](CCc1ccccc1)N[C@@H](C)C(=O)N(CC(=O)O)C1Cc2ccccc2C1
not listed: [9] | [14] | [15] | [18]
inactive: all other assays above
